# Results from PubChem BioAssay.
# Active and inactive are the calls of the source.
# How the values were obtained:
# [1] = binders of probe aFSTL3 on microarray, primary screen, stem cell growth factor project, biochemical, small-molecule microarray, fluorescence 635/667 (AID 1064); conditions: higher = more signal;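 note: measures binding of the biotinylated anti-FSTL3 antibody to printed compounds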
# [2] = binders from COS7 lysate, DM2A8 probe, primary screen, torsin A project, cell lysate, small-molecule microarray, fluorescence 635/667 (AID 1065); conditions: higher = more signal, COS7 lysate expressing mutant human TOR1A
# [3] = binders of probe aFGF2 on microarray, primary screen, stem cell growth factor project, biochemical, small-molecule microarray, fluorescence 635/667 (AID 1067); conditions: higher = more signal;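 note: measures binding of biotinylated aFGF2 protein to printed compounds on slides; z-score merges feature fluorescence and signal-to-noise across triplicate slides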
# [4] = binders of probe aFGF10 on microarray, primary screen, stem cell growth factor project, biochemical, small-molecule microarray, fluorescence 635/667 (AID 1071); conditions: higher = more signal;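 note: score merges 667 nm spot intensity and signal to noise from triplicate slides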
# [5] = target: Neurogenic locus notch homolog protein 2 (Homo sapiens) (UniProt Q04721); test: Notch2 binders on small-molecule microarrays, primary screen, biochemical, small-molecule microarray, 635 nm fluorescence, stem cell growth factors (AID 1073); conditions: Notch2 binding, higher = more signal
# [6] = target: Pro-neuregulin-1, membrane-bound isoform (Homo sapiens) (UniProt Q02297); test: NRG1 binders on small-molecule microarrays, primary screen, psychiatric disease protein project, biochemical, small-molecule microarray, fluorescence 635/667 (AID 1075); conditions: NRG1 binding, 635 nm fluorescence, higher = more signal;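 note: score combines 667 nm spot fluorescence with signal to noise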
# [7] = system: Neuregulin-1 EGF-like domain; test: binders of neuregulin-1 EGF-like domain, primary screen, biochemical, small-molecule microarray, 635 nm fluorescence (AID 1081); conditions: small-molecule microarray binding, higher = more signal;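 note: binding of the protein to compounds printed on small-molecule microarray slides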
# [8] = FRG1 promoter luciferase signal modulators, primary screen, FRG1 inhibition for FSHD, cell-based, C2C12 myotubes, firefly/Renilla luciferase, luminescence (AID 1084); conditions: higher = more signal, called active from +8 up or from −8 down
# [9] = binders of probe aFST on microarray, primary screen, stem cell growth factor project, biochemical, small-molecule microarray, fluorescence 635/667 (AID 1086); conditions: higher = more signal;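 note: score merges 667 nm fluorescence with signal-to-noise of each printed compound spot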
# [10] = binders of probe aHhip on microarray, primary screen, stem cell growth factor project, biochemical, small-molecule microarray, fluorescence 635/667 (AID 1087); conditions: higher = more signal;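 note: score merges spot fluorescence at 667nm with spot signal to noise ratio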
# [11] = system: PRMT1 (protein arginine N-methyltransferase 1); test: PRMT1 binders on small-molecule microarrays, primary screen, biochemical, small-molecule microarray, 635 nm fluorescence (AID 1088); conditions: small-molecule microarray binding, higher = more signal;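 note: binding of Prmt1 protein to compounds spotted on small-molecule microarray slides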
# [12] = yeast growth modulation, basal conditions, primary screen, YJM789 clinical isolate, OD600, 24 h (AID 1089);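 note: growth of clinical yeast isolate S. cerevisiae YJM 789 seeded 1000 cells per well; test concentration not given here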; conditions: S. cerevisiae YJM789 growth, higher = more signal, called active from +8 up or from −8 down
# [13] = fission yeast growth modulation, primary screen, strain 972, OD600, 24 h, no modulator (AID 1090);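 note: basal condition with compound alone and no growth modifier present; test concentration not given here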; conditions: S. pombe 972 growth, higher = more signal, called active from +8 up or from −8 down
# [14] = S. cerevisiae growth modulation with rapamycin, primary screen, strain BY4716, OD600, 96 h (AID 1091); conditions: higher = more signal, called active from +8 up or from −8 down; note: test concentration not given here
# [15] = target: Torsin-1A-interacting protein 2 (Homo sapiens) (UniProt Q8NFQ8); test: LULL1 binders on small-molecule microarray, primary screen, cell lysate, human LULL1 lysate, 635/667 nm fluorescence (AID 1092); conditions: hLULL1 lysate binding, 635 nm fluorescence, higher = more signal;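 note: probe is lysate of COS7 cells overexpressing human LULL1; score merges per-feature 667 nm fluorescence with signal-to-noise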
# [16] = E. coli growth modulation, two-sided OD650, primary screen, E. coli filamentation project, strain DRC41, 24 h (AID 1093); conditions: OD650, 24 h, higher = more signal, called active from +8 up or from −8 down;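 note: MC1000 strain lacking acrAB efflux and sulA so SOS filamentation is blocked; test concentration not given here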
# [17] = small-molecule microarray binders of probe aLefty2, primary screen, biochemical, biotinylated probe, 635/667 nm fluorescence (AID 1094); conditions: higher = more signal;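 note: score merges spot fluorescence near 667 nm with spot signal-to-noise ratio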
# [18] = system: Noggin (protein binding on small-molecule microarray); test: Noggin binders on small-molecule microarray, primary screen, biochemical, 635/667 nm fluorescence (AID 1095); conditions: 635 nm fluorescence, higher = more signal;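 note: score merges 667 nm feature fluorescence with signal to noise over triplicate slides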
# [19] = target: Neurogenic locus notch homolog protein 3 (Homo sapiens) (UniProt Q9UM47); test: NOTCH3 binders on small-molecule microarray, primary screen, biochemical, 635/667 nm fluorescence (AID 1096); conditions: NOTCH3 binding, 635 nm fluorescence, higher = more signal
# [20] = small-molecule microarray binders of probe aEGFR, primary screen, biochemical, biotinylated probe, 635/667 nm fluorescence (AID 1097); conditions: higher = more signal;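 note: probe is a biotinylated anti-EGFR antibody binding compounds printed on slides; score combines fluorescence near 667 nm and signal to noise of each spot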
# Sequence of Neurogenic locus notch homolog protein 3 (Homo sapiens) (Q9UM47 whole entry, looked up): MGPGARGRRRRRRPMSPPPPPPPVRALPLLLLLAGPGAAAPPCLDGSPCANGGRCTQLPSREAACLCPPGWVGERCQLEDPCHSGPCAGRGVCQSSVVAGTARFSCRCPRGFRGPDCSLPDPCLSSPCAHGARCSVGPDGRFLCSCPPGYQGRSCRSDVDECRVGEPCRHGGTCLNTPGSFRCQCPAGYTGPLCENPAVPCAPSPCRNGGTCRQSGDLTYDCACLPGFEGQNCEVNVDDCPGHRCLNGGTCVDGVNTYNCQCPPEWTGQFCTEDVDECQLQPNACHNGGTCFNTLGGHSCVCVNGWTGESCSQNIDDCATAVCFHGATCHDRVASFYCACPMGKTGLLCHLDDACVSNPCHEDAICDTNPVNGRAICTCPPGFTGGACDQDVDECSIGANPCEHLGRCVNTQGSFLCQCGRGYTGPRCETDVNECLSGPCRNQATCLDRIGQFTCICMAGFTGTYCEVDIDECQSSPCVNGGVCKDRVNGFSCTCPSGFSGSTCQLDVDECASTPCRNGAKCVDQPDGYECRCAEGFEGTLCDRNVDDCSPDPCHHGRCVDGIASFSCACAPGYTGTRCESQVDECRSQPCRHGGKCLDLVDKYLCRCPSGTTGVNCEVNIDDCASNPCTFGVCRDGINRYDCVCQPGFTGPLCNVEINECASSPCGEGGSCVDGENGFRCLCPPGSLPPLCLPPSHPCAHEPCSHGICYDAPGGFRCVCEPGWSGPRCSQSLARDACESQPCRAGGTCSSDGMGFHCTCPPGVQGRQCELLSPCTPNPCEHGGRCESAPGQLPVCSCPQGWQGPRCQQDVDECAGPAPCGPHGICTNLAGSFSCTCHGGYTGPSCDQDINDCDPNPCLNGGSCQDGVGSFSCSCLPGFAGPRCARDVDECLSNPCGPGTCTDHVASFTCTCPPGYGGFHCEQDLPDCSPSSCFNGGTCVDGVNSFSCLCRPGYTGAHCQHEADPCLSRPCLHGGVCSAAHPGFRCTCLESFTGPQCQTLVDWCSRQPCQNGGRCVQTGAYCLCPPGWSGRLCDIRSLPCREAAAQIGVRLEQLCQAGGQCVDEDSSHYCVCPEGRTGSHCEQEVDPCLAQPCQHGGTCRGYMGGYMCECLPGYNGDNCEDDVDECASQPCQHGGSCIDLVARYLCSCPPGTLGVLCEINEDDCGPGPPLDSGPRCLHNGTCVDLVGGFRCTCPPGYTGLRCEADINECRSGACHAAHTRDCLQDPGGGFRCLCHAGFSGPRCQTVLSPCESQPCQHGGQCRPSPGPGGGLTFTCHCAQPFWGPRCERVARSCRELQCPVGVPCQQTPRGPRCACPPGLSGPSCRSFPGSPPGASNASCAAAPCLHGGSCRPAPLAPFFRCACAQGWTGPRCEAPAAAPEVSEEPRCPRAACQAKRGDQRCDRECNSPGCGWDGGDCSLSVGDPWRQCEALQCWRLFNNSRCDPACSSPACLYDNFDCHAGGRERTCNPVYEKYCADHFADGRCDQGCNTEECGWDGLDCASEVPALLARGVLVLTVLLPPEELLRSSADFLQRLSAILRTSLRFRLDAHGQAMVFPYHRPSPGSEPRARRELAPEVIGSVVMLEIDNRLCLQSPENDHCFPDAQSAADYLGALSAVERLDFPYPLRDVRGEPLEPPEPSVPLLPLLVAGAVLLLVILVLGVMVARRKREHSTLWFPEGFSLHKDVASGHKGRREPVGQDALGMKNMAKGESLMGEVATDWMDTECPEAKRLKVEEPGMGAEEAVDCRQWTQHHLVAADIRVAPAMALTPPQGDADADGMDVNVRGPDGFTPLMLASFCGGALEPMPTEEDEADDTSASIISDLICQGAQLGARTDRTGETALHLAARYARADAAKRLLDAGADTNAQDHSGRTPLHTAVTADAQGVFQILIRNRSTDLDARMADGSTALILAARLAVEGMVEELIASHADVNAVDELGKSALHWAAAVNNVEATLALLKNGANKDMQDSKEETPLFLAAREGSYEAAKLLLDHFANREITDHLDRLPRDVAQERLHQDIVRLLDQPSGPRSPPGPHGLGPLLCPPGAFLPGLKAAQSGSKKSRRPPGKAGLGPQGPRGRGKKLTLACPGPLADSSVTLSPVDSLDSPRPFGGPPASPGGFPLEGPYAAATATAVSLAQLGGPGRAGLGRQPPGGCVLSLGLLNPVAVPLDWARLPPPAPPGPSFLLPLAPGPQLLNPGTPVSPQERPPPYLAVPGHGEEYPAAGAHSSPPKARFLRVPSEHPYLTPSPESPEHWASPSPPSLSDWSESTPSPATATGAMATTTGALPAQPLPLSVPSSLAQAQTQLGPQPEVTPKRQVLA
# Sequence of Torsin-1A-interacting protein 2 (Homo sapiens) (Q8NFQ8 whole entry, looked up): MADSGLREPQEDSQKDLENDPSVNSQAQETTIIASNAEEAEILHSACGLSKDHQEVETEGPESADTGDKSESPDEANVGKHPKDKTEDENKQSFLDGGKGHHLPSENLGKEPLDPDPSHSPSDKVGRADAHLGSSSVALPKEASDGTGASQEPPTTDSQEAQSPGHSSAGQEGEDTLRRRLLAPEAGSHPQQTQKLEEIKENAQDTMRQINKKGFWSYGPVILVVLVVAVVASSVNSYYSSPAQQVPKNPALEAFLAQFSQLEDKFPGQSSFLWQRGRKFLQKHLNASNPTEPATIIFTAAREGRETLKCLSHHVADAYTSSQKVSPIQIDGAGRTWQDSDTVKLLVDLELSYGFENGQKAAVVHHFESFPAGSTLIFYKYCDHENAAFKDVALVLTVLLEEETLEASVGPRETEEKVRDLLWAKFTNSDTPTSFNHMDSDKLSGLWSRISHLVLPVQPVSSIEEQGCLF
# Sequence of Pro-neuregulin-1, membrane-bound isoform (Homo sapiens) (Q02297 whole entry, looked up, the tested form may be a part, canonical isoform): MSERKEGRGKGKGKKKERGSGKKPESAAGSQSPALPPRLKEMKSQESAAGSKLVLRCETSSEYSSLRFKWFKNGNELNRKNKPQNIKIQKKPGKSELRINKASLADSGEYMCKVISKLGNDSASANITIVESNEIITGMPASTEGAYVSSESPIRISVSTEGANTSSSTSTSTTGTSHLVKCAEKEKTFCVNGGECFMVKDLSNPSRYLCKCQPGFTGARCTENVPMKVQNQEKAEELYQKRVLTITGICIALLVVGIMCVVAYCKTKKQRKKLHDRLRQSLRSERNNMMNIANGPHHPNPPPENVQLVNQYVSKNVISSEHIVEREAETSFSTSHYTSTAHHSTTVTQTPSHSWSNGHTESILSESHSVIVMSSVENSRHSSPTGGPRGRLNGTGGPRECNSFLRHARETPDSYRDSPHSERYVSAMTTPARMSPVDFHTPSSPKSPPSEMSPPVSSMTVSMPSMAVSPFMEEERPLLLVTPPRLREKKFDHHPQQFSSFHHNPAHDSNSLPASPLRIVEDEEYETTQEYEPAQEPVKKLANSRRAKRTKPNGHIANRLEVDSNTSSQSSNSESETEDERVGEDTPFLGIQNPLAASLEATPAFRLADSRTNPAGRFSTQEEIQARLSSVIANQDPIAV
SMILES,composite z-score [1],composite z-score [2],composite z-score [3],composite z-score [4],composite z-score [5],composite z-score [6],composite z-score [7],z-score [8],composite z-score [9],composite z-score [10],composite z-score [11],z-score [12],z-score [13],z-score [14],composite z-score [15],z-score [16],composite z-score [17],composite z-score [18],composite z-score [19],composite z-score [20]
COc1ccc([Si](C)(C)[C@@H]2[C@@H](CC(=O)N(CCO)Cc3ccccc3)O[C@]3(C(=O)N(Cc4ccc(N5CCC5=O)cc4)c4ccccc43)[C@H]2C)cc1,-0.0664,0.461,-0.0226,0.0667,0.0102,0.695,0.677,-0.192 (inactive),2.26,-0.0267,-0.0625,0.127 (inactive),-0.246 (inactive),1.87 (inactive),0.628,1.31 (inactive),0.536,0.343,-0.0568,-0.199
COCC1=C([C@H](O)CCc2ccccc2)[C@H](CO)n2c(=O)n(-c3ccccc3)c(=O)n2C1,-0.13,-0.235,-0.112,0.204,-0.423,-0.675,-0.416,-3.19 (inactive),-0.371,-0.156,-0.872,-1.47 (inactive),-1.41 (inactive),-0.259 (inactive),-0.728,2.86 (inactive),-0.0146,-0.0338,-0.907,-0.253
C=CCC(OC(C)=O)[C@@H]1[C@@H](N(Cc2cc3ccccc3o2)C(=O)Cc2ccc(OC)cc2)c2cc(OCCCO)ccc2N1C(=O)Cc1ccc(OC)cc1 (stereo not given in full),-0.186,0.0357,-0.0459,0.0855,-0.144,-0.0625,0.0781,-1.19 (inactive),-0.0586,0.0623,0.0873,-0.484 (inactive),0.142 (inactive),-0.197 (inactive),0.0103,-0.847 (inactive),-0.0757,0.312,-0.293,-0.108
COc1cc(OC)c(C(O)C2C=CC3C(=O)N(c4ccccc4)C(=O)C3N2Nc2ccccc2F)cc1Br (stereo not given),0.0776,0.948,0.0619,0.61,1.44,1.74,1.25,0.0172 (inactive),1.53,-0.0088,1.58,0.0228 (inactive),1.77 (inactive),0.511 (inactive),3.44,-1.36 (inactive),0.0235,0.662,1.03,-0.0531
COCCOC(=O)N1C(=O)[C@@]2(c3cc(C#CC4(O)CCCCCC4)ccc31)[C@H](C(=O)NC[C@H](O)c1ccccc1)[C@H]1C(=O)O[C@H](c3ccccc3)[C@H](c3ccccc3)N1[C@@H]2c1ccc(O)cc1,-0.0443,0.224,-0.0193,1,0.496,0.802,1.28,-0.0865 (inactive),0.153,0.176,1.48,0.295 (inactive),0.956 (inactive),0.927 (inactive),2.49,1.43 (inactive),-0.0289,0.3,0.871,-0.0703
Cc1ccc(F)cc1S(=O)(=O)N[C@@H]1CCN(Cc2ccc3c(c2)OCO3)C1,-0.125,0.267,-0.135,-0.0066,-0.898,-0.474,-0.276,-4.06 (inactive),-0.264,-0.0994,-0.5,0.158 (inactive),-2.41 (inactive),1.23 (inactive),-0.539,-1.4 (inactive),-0.148,0.171,-0.307,-0.226
CCCCNC(=O)c1ccc(C#C[Si](C)(C)C)c(OC(C)=O)c1,-0.175,0.293,-0.0718,0.112,0.277,-0.166,0.103,1.87 (inactive),-0.0501,-0.0726,0.305,0.453 (inactive),-2.02 (inactive),-0.973 (inactive),-0.092,1.54 (inactive),-0.0926,0.309,-0.174,-0.096
CC(C)CNC(=O)[C@@H]1c2ccccc2C(=O)N(Cc2ccccc2)[C@H]1c1ccc(CO)cc1,1.12,0.886,0.0173,-0.0403,-1.04,0.935,0.76,-0.504 (inactive),-0.469,-0.118,0.586,-0.416 (inactive),0.138 (inactive),-0.895 (inactive),3.22,-0.73 (inactive),-0.188,-0.731,-0.677,-0.189
C=C(CCCC)C(=O)CC[C@H](OC(=O)c1cccnc1)c1ccc(CO)o1,-0.426,1.08,-0.0752,0.797,0.816,0.407,1.23,-0.0577 (inactive),0.606,-0.134,1.55,-0.697 (inactive),-0.176 (inactive),-0.036 (inactive),2.07,-0.0138 (inactive),0,1.47,1.13,0.045
COC(=O)Cn1c(C(=O)N(C)C)cc2c1C[C@H]1CN(C(=O)c3ccccc3)[C@@](Cc3ccc(OC)cc3)(C(=O)OC)[C@@H]21,0.2,-0.195,0.347,1.25,1.19,2.13,1.18,0.296 (inactive),0.513,0.0053,0.995,0.211 (inactive),0.833 (inactive),0.493 (inactive),3.7,-0.692 (inactive),0.134,0.471,1.11,-0.0476
COC(=O)c1c(CC[C@@H](CO)NC(=O)N[C@@H](Cc2ccccc2)Cn2cc(-c3cncn3C)nn2)oc(C(C)=O)c1C(=O)OC,-0.42,0.259,-0.129,0.716,-0.451,1.67,1.29,0.691 (inactive),0.0625,-0.0401,1.51,0.268 (inactive),-0.0536 (inactive),-0.131 (inactive),2.99,0.916 (inactive),-0.215,0.801,0.912,-0.142
COc1ccc(CCNC(=O)[C@@]2(Sc3ccc(C)cc3)CC(=O)N(Cc3cc(C(F)(F)F)cc(C(F)(F)F)c3)[C@@H]2c2ccc(CO)cc2)cc1,0.575,-0.748,-0.188,-0.498,-1.79,-0.854,-0.637,0.522 (inactive),-0.498,0.132,-0.772,-1.11 (inactive),-0.912 (inactive),-0.683 (inactive),0.92,-0.466 (inactive),0.344,-1.69,-1.26,-0.213
CN(C)CCCNC(=O)[C@@H]1c2ccccc2C(=O)N(C2Cc3ccccc3C2)[C@H]1c1ccc(CO)cc1,0.158,0.345,-0.0566,-0.273,0.175,0.618,0.849,-1.3 (inactive),0.178,-0.151,1.56,-0.463 (inactive),-0.271 (inactive),-0.915 (inactive),2.03,0.688 (inactive),-0.127,0.0726,0.241,0.111
C=C(C(=O)CC[C@@H](OC(C)=O)c1cccc(OCCO)c1)C(C)C,-0.0377,0.108,-0.0996,0.365,-0.768,1.92,0.568,0.44 (inactive),-0.337,-0.0672,0.745,1.55 (inactive),-0.464 (inactive),0.339 (inactive),1.62,0.351 (inactive),-0.186,-0.0056,0.507,-0.207
COCCCNC(=O)[C@@]1(Sc2ccc(C)cc2)CC(=O)N(C2CCCCC2)[C@@H]1c1ccc(CO)cc1I,-0.364,0.657,0.0442,0.655,1.02,1.56,1.26,-3.63 (inactive),0.505,0.176,1.54,-1.9 (inactive),-0.128 (inactive),0.0267 (inactive),2.81,0.331 (inactive),-0.0333,0.451,1.04,0.0944
COCCOC(=O)N1C(=O)[C@@]2(c3cc(C#CCC(C(=O)OC)C(=O)OC)ccc31)[C@H](C(N)=O)[C@H]1C(=O)O[C@H](c3ccccc3)[C@H](c3ccccc3)N1[C@@H]2c1ccc(OCCO)cc1,-0.231,0.787,0.0001,0.906,1.34,1.19,1.23,0.789 (inactive),0.111,-0.249,1.53,2.23 (inactive),2.01 (inactive),6.44 (inactive),2.77,-0.55 (inactive),0.0139,0.813,1.08,-0.0245
CCCCCCCCCCC(O)C1C=CC2C(=O)N(C)C(=O)C2N1N1CCCCC1 (stereo not given),0.449,-0.346,-0.213,-1.1,-1.96,0.252,-0.413,-0.635 (inactive),-0.744,-0.0423,-0.804,1.16 (inactive),-2.31 (inactive),2.18 (inactive),1.64,-1.6 (inactive),-0.118,-1.9,-1.14,-0.368
C#CCN=C(N)N,-0.504,0.147,-0.127,0.209,0.389,0.748,1.01,0.007 (inactive),0.224,-0.226,0.21,-0.303 (inactive),-0.349 (inactive),-0.247 (inactive),0.737,-0.291 (inactive),-0.18,0.759,0.562,0.0768
CC(C)C[C@@H]1NC(=O)[C@@H]2C[C@H](C(=O)NCCCC[N+](C)(C)C)[C@H](c3ccc(O)cc3)N2C1=O,-0.358,1.4,-0.116,0.639,0.113,1.54,1.32,0.53 (inactive),0.221,0.319,1.53,-0.246 (inactive),0.491 (inactive),-1.48 (inactive),1.76,0.0731 (inactive),-0.0295,1.91,1.02,0.0251
C=C(CC1([C@@H](NP(=O)(c2ccccc2)c2ccccc2)[C@H]2C[C@@H]2CCN(C(=O)OCC)S(=O)(=O)c2ccc(C)cc2)CC1)c1ccccc1,0.0862,-0.163,0.226,0.821,1.67,1.38,1.12,0.894 (inactive),1.5,0.128,-0.362,0.585 (inactive),0.722 (inactive),3.51 (inactive),2.98,-0.926 (inactive),0.502,0.229,1.02,0.104
